Results taken from PubChem BioAssay AID2685 (National Center for Advancing Translational Sciences (NCATS), 2010).
In all, about 320,000 compounds went through this assay and about 2,100 (0.66%) were called active. Roughly 53% stayed inconclusive and do not appear here. Calls come from the whole dose curve; as a rule, active = well fitted inhibition curve with a large enough effect in the signal ratio, with a control signal flat (not every such curve was filed as active); inconclusive = small, poorly fitted or top-dose-only effect, or effect the other way, or a change in a side signal; inactive = flat fitted curve, though single readings scatter; the % refers to the signal ratio. For the sample, actives were picked, then their nearest neighbours and some compounds at random.

test: qHTS Assay for Lipid Storage Modulators in Drosophila S3 Cells; conditions: BODIPY lipid droplet fluorescence, 18-24 h, cells fed with added oleic acid; cell number change: measured here: cell count max response; series mostly up to 46.1 µM;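 for cell number change: cells counted by Cell Tracker Red CMTPX staining in the red channel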; for lipid storage change, negative = inhibition: % is set by controls: 0 for no effect and ±100 for the full control effect
Summary of the method: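 Drosophila S3 cells got compounds at several concentrations plus oleic acid (400 uM solution). Laser-scanning cytometry with 488 nm excitation read lipid droplets at 500-530 nm and cells at 575-640 nm. Percent activity was relative to 20 uM Triacsin C.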
Potency is the fitted concentration of half-maximal effect.

Structure (SMILES) | Potency | cell number change | lipid storage change, negative = inhibition
O=C(Nc1cccc(C(F)(F)F)c1)c1cccnc1N1CCN(CCO)CC1 | inactive | – | –
COC(=O)/C=C1\SC(=Nc2ccccc2)NC1=O | inactive | 10.6% | –
O=C(O)/C=C/C(=O)NCc1ccccn1 | inactive | -7.29% | –
Cc1ccc(C(=O)CCC(=O)OCC(=O)N(CC(C)C)c2c(N)n(Cc3ccccc3)c(=O)[nH]c2=O)cc1 | inactive | 20.5% | –
CN1CCN(c2nc3ccccn3c(=O)c2C=O)CC1 | inactive | 25% | –
CCS(=O)(=O)N1CCN(C(=O)c2cccc3ccccc23)CC1 | inactive | 17.9% | –
CCC(C)Nc1nc2c(C)cccn2c(=O)c1C=Nc1ccc(OC)cc1 (centres undefined) | inactive | – | –
CCCCC(Sc1nc(N)c(NC(=O)c2ccco2)c(=O)[nH]1)C(=O)O (centres undefined) | inactive | -24.3% | –
CCCOc1ccccc1/C=C1\SC(N)=NC1=O | inactive | 13.8% | –
CS(=O)(=O)c1ccccc1C(=O)N(CCc1ccccc1)Cc1ccccc1 | inactive | -4.69% | –
Cn1c(=O)c2cc3c(nc2n(C)c1=O)CC(c1ccccc1)CC3=O (centres undefined) | inactive | 11.1% | –
O=S(=O)(NC1CCN(Cc2ccccc2)CC1)c1ccc(Cl)cc1 | inactive | -5.28% | –
Cc1ccc(C)c(NC(=S)NCc2cccs2)c1 | inactive | -1.36% | –
O=C(CSc1nc2ccc(S(=O)(=O)N3CCOCC3)cc2[nH]1)N1CCOCC1 | 18.4 µM (active) | 8.23% | –
COc1ccccc1NS(=O)(=O)c1cccc(C(=O)NNC(=O)C(NC(N)=O)C(C)C)c1 (centres undefined) | inactive | -2.91% | –
CCOc1ccc(C(C)=O)cc1CN1C(=O)NC2(CCCCC2C)C1=O (centres undefined) | inactive | -2.29% | –
COc1ccc2c(c1)cc(C(=O)N[C@@H](Cc1ccccc1)C(=O)O)n2C | inactive | – | –
O=C(CSc1ccccc1)Nc1nnc(COc2ccc(Cl)cc2)s1 | 9.2 µM (active) | -4.77% | –
Cc1cc(-c2ccco2)n(CC(=O)O)n1 | inactive | -13.3% | –
COc1cccc(C(c2c(NC(=O)c3ccco3)sc(C)c2C)N2CCOCC2)c1 (centres undefined) | 20.6 µM (active) | -13.8% | –
Cc1onc(-c2ccccc2)c1C(=O)N/N=C/c1ccc(Br)cc1 | inactive | 8.96% | –
COc1ccc(N2C(=O)CC(N3CCN(c4cccc(Cl)c4)CC3)C2=O)cc1 (centres undefined) | inactive | -1.05% | –
COc1ccc([C@@H]2C[C@H](c3ccccc3)Oc3cc(OC)c(OC)c(OC)c32)cc1 | 4.61 µM (active) | -18.2% | –
COc1ccc(C(=O)Nc2ccccc2N2CCOCC2)cc1Br | inactive | -0.289% | –
Cc1cc(=O)[nH]c(N/N=C/c2ccc(Cl)cc2Cl)n1 | inactive | 3.1% | –
N#Cc1ccccc1OCC(=O)Nc1ccc2c(c1)OCCCO2 | inactive | 0.833% | –
O=C(Nc1ccon1)c1ccccc1F | 23.1 µM (active) | -7.37% | –
COc1cccc(-c2nc3c(c(SCC(=O)N4CCOCC4)n2)Cc2c(CO)cnc(C)c2O3)c1 | 0.651 µM (active) | – | –

Structure (SMILES) | Potency | cell number change | lipid storage change, negative = inhibition
CCOc1ccc(N(CC(=O)NC2CCCC2)S(=O)(=O)c2ccccc2)cc1 | 2.59 µM (active) | -7.14% | –
O=C(COc1nsnc1N1CCOCC1)Nc1ccc(Cl)cc1 | inactive | -7.64% | –
COc1ccc(N(CC(=O)NC2CCCC2)C(=O)Cn2nnc(-c3ccc(F)cc3)n2)cc1 | inactive | 7.89% | –
Cc1nc2c(n1O)CCC/C2=N\O | inactive | -1.11% | –
COc1cccc(NC(=O)COc2ccc3c(c2)CCC3)c1 | inactive | – | –
CC(C)OCCCNc1nc(-c2ccccc2)nc2ccccc12 | inactive | -18% | –
O=C(Nc1cccc([N+](=O)[O-])c1)c1ccccc1 | inactive | -11.6% | –
COc1ccc(C(=O)CCN2CCCC(C)C2)cc1 (centres undefined) | 11.6 µM (active) | -14.2% | –
Cc1ccc(S(=O)(=O)N/N=C\C=C\c2ccccc2)cc1 | inactive | – | –
COc1ccc(CN2CC(C(=O)NCCc3ccc(C)cc3)CC2=O)cc1 (centres undefined) | inactive | 1.29% | –
O=S(=O)(NCC(c1ccccc1)N1CCC(O)CC1)c1ccc(Cl)cc1 (centres undefined) | inactive | – | –
CCC1(CC)Cc2ccccc2C(C2=C(O)CC(C)(C)CC2=O)=N1 | inactive | 0.769% | –
CCc1ccc(OCC(=O)N(C)CCC#N)c(Br)c1 | inactive | – | –
Cn1c(SCC(=O)Nc2ccc3nc(SCC(=O)NC4CC4)sc3c2)nnc1-c1ccccc1 | inactive | -15% | –
Cc1cc(OC(C)C(=O)NCC(O)c2ccccc2)c2c(C)cc(=O)oc2c1 (centres undefined) | inactive | 6.57% | –
CC1=NN(C(N)=S)C(=O)C1N=Nc1ccc(S(N)(=O)=O)cc1 (centres undefined) | inactive | 3.52% | –
COC(=O)c1ccc(NC(=O)CSc2nc3[nH]ncc3c(=O)[nH]2)cc1 | – | – | -11.4% [at 0.0737 µM] (inactive)
CC1(C)OC(=O)CC1C(=O)NCc1ccccc1 (centres undefined) | 1.84 µM (active) | 7.5% | –
Cc1ccccc1NC(=O)COC(=O)c1ccc(S(C)(=O)=O)c([N+](=O)[O-])c1 | 25.9 µM (active) | -15.7% | –
Cc1nnc(NC(=O)c2ccccc2C(=O)O)s1 | inactive | 10.9% | –
COc1cccc(-c2cc(C(=O)Nc3ccc4c(c3)OCCO4)c3ccccc3n2)c1 | inactive | – | –
O=C(COC(=O)/C=C/c1ccccc1)NCc1ccccc1Cl | inactive | – | –
CCOc1ccc(NC(=O)CN(C)C(=O)c2ccc(COc3ccccc3)o2)cc1OCC | inactive | 24.1% | –
CCc1ccc(NC(=O)CSc2nc3ccccc3nc2N2CCCCC2)cc1 | 13 µM (active) | 25.4% | –
CC(=O)Nc1ccc(NC(=O)C(C)OC(=O)CCc2nc3ccccc3s2)cc1 (centres undefined) | inactive | 4.88% | –
Cc1ccc(C(=O)N[C@H](C(=O)OCc2cc(=O)n3c(n2)sc2ccccc23)C(C)C)cc1 | inactive | -15.4% | –
CN(C(=O)CC1C(=O)NCCN1Cc1ccc(F)c(F)c1)C1CCOCC1 (centres undefined) | inactive | 1.07% | –
